This passage reports inhibition results from ChEMBL document CHEMBL1961873, “Compounds: GSK PKIS; Assays: Nanosyn kinase panel” (2012).

The target of experiment [1] is T1, Mitogen-activated protein kinase 12 (Homo sapiens) (UniProt P53778).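 Further: values are averaged p38gamma kinase inhibition readings, compounds tested at 1 µM.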
T1 sequence (whole entry): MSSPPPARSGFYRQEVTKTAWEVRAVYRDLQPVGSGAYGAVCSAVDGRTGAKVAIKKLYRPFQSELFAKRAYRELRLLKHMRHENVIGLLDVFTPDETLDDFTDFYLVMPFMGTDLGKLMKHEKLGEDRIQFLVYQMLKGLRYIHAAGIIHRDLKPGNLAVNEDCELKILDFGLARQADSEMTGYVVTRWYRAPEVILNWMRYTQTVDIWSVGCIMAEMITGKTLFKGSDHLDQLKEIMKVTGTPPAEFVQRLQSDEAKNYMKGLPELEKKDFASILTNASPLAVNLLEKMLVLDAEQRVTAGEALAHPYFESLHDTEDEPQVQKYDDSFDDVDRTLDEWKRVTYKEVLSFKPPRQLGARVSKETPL
The conditions noted are these: at 1 µM.

The target in experiment [2] is SRSF protein kinase 1 (Homo sapiens) (UniProt Q96SB4). The conditions noted are these: at 0.1 µM.
Sequence of SRSF protein kinase 1 (Homo sapiens) (Q96SB4 whole entry): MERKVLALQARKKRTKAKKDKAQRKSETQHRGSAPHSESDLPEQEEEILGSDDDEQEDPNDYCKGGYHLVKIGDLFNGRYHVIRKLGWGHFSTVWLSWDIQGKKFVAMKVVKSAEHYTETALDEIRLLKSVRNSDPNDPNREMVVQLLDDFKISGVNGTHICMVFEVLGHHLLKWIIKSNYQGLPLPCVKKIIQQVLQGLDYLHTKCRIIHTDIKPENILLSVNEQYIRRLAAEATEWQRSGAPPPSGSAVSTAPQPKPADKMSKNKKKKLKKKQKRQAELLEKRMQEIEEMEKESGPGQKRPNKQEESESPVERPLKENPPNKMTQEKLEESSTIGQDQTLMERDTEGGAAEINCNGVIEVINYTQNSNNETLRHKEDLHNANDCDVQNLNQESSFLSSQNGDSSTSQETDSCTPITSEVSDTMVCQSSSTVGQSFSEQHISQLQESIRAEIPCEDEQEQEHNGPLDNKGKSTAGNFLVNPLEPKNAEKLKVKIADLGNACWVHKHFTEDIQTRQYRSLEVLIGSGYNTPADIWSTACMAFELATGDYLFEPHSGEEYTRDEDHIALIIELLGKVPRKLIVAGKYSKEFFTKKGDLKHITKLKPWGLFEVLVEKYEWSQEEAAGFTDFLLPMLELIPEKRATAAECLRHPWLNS
Experiment [3] has the same target. The conditions noted are these: at 1 µM.
For experiment [4], the target named is Phosphatidylinositol 4,5-bisphosphate 3-kinase catalytic subunit alpha isoform (Homo sapiens) (UniProt P42336). The conditions noted are these: at 0.1 µM.
Sequence of Phosphatidylinositol 4,5-bisphosphate 3-kinase catalytic subunit alpha isoform (Homo sapiens) (P42336 whole entry, canonical isoform): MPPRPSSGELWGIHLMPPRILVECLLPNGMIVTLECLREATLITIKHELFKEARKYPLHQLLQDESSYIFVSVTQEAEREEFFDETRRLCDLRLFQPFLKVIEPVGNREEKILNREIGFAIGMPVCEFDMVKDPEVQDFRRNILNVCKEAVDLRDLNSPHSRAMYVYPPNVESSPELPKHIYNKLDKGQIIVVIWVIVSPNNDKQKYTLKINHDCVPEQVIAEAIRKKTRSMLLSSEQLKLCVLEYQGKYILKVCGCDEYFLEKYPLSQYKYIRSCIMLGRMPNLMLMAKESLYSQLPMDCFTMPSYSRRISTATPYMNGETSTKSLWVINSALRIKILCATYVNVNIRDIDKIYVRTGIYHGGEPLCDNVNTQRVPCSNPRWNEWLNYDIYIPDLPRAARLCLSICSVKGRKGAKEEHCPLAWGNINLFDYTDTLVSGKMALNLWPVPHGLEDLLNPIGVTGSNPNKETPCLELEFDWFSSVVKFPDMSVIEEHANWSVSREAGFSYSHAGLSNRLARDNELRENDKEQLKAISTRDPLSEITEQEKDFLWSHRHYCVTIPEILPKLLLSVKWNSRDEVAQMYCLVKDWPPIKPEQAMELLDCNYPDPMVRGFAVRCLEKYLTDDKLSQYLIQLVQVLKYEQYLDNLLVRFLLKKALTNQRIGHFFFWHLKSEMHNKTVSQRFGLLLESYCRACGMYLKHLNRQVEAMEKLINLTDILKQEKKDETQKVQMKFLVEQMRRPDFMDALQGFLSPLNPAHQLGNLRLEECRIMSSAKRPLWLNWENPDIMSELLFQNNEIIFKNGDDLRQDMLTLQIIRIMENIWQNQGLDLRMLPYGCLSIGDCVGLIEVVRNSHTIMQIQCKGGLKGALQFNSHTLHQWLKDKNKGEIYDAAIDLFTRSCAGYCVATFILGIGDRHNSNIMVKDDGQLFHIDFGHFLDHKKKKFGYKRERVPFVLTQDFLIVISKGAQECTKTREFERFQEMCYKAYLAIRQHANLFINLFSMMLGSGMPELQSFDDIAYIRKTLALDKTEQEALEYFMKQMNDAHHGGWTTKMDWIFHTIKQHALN
Experiment [5] shares this target. Particulars: at 1 µM.
The target in experiment [6] is T2, Phosphatidylinositol 4,5-bisphosphate 3-kinase catalytic subunit delta isoform (Homo sapiens) (UniProt O00329).
T2 sequence (whole entry): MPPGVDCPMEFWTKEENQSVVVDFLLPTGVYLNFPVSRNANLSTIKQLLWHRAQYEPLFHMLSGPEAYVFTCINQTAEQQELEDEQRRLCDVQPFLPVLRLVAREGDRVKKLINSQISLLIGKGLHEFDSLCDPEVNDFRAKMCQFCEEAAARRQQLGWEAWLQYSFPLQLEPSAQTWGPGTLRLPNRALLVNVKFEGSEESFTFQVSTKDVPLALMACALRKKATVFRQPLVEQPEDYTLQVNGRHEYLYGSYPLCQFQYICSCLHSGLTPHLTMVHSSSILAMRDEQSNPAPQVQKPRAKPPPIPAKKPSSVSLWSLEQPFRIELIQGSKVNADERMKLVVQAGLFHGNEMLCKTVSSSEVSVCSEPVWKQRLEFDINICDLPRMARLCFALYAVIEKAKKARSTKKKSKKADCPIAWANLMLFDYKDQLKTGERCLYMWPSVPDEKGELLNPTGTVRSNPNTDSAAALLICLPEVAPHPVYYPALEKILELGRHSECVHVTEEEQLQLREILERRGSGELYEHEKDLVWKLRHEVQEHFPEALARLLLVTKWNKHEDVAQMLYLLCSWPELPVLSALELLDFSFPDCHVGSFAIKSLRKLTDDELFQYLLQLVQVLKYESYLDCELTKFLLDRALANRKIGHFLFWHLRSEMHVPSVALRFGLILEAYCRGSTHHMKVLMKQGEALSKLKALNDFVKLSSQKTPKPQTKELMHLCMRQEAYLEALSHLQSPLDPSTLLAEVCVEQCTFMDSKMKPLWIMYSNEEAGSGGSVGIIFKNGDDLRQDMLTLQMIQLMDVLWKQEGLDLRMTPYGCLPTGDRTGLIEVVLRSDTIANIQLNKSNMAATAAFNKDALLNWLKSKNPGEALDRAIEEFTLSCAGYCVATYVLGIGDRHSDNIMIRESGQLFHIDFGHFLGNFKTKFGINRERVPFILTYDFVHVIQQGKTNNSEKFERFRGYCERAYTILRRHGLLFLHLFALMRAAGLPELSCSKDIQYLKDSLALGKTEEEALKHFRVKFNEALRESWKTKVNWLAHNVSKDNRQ
The conditions noted are these: at 0.1 µM.

In experiment [7] the target is T2, Phosphatidylinositol 4,5-bisphosphate 3-kinase catalytic subunit delta isoform (Homo sapiens). Particulars: at 1 µM.
Experiment [8] deals with Phosphatidylinositol 4-kinase beta (Homo sapiens) (UniProt Q9UBF8). The conditions noted are these: at 0.1 µM.
Sequence of Phosphatidylinositol 4-kinase beta (Homo sapiens) (Q9UBF8 2-816 limits assumed): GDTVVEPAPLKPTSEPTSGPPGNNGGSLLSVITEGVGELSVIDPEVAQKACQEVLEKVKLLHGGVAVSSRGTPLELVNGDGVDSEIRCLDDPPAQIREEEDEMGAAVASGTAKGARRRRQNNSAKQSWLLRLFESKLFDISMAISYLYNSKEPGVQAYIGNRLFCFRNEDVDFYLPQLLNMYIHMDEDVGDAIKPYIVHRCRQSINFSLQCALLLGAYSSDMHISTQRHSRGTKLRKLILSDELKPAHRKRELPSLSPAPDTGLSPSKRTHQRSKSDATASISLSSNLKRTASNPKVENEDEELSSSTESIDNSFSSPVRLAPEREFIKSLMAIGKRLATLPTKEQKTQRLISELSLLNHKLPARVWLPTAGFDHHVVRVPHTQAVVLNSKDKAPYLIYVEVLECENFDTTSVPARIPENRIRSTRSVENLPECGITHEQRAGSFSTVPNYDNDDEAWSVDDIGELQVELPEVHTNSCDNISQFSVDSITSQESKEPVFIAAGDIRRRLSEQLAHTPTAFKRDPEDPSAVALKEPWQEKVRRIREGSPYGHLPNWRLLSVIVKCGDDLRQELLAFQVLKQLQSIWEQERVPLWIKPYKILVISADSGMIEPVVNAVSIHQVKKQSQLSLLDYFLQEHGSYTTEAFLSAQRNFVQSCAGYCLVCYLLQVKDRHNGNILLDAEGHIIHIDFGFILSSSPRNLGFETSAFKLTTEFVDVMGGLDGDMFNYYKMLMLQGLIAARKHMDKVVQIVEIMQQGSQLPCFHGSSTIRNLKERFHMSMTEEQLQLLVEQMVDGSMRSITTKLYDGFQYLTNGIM
Experiment [9] shares this target. Particulars: at 1 µM.
In experiment [10] the target is Sphingosine kinase 1 (Homo sapiens) (UniProt Q9NYA1). The conditions noted are these: at 0.1 µM.
Sequence of Sphingosine kinase 1 (Homo sapiens) (Q9NYA1 whole entry): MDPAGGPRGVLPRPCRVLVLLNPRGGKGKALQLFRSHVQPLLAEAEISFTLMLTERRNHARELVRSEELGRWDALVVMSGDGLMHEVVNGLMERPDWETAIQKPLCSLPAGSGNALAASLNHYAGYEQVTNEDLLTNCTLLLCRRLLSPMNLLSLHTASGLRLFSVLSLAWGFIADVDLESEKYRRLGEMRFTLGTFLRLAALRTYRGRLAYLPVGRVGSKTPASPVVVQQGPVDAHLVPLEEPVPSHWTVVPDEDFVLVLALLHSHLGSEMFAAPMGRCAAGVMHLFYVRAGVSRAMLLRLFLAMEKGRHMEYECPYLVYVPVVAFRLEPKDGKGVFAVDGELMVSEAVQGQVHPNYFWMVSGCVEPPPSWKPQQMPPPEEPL
Experiment [11] has the same target. Particulars: at 1 µM.
The target of experiment [12] is T3, Sphingosine kinase 2 (Homo sapiens) (UniProt Q9NRA0).
T3 sequence (whole entry): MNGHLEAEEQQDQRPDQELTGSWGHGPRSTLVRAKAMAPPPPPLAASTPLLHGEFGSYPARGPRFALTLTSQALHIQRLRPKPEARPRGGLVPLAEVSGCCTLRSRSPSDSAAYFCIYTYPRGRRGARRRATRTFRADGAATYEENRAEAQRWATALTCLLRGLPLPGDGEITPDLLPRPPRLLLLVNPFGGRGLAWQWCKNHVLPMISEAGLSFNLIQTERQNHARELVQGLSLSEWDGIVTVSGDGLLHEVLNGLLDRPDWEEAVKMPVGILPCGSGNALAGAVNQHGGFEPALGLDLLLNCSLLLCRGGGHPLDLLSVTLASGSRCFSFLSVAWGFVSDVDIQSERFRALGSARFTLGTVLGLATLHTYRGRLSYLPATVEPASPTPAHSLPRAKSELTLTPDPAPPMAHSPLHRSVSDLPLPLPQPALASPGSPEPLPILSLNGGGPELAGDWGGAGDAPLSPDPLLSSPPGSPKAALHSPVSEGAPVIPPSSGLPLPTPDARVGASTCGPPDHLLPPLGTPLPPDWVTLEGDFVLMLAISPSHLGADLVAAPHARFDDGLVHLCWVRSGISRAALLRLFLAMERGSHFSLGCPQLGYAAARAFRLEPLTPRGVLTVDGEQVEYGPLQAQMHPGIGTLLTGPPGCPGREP
The conditions noted are these: at 0.1 µM.

Experiment [13] deals with T3, Sphingosine kinase 2 (Homo sapiens). The conditions noted are these: at 1 µM.
The target in experiment [14] is Casein kinase II subunit alpha (Homo sapiens) (UniProt P68400). The conditions noted are these: at 0.1 µM.
Sequence of Casein kinase II subunit alpha (Homo sapiens) (P68400 whole entry, looked up): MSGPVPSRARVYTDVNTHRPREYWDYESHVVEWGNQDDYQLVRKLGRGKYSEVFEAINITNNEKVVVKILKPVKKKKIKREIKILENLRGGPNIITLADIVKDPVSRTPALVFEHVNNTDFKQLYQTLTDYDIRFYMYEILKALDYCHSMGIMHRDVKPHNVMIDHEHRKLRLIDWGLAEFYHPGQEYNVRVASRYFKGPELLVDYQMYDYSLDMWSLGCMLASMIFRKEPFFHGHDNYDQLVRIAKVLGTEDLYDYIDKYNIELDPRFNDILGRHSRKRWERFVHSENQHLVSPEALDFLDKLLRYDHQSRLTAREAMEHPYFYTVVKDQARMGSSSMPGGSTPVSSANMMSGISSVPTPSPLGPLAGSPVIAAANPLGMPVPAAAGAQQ
For experiment [15] the target is unchanged. Particulars: at 1 µM.
For experiment [16], the target named is T4, Inhibitor of nuclear factor kappa-B kinase subunit alpha (Homo sapiens) (UniProt O15111).
T4 sequence (whole entry): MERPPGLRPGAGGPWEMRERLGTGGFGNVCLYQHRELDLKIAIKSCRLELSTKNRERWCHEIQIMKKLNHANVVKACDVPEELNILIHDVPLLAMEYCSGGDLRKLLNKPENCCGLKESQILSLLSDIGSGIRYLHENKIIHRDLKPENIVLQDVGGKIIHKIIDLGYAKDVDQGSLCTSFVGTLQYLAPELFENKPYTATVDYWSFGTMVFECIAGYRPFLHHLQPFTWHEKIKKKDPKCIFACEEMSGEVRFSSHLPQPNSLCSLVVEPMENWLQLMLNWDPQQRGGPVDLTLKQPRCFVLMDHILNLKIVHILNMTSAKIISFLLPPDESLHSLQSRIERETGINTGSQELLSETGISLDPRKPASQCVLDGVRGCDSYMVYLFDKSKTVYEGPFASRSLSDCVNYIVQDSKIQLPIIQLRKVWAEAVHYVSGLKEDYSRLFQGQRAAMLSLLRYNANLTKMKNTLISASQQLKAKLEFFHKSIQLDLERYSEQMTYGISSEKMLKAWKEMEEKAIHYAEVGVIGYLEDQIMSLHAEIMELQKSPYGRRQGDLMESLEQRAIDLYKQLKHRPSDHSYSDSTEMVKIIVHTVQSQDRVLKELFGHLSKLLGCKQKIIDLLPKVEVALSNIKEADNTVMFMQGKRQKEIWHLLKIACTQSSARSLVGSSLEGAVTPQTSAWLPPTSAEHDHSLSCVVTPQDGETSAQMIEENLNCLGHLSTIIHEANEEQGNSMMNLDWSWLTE
Particulars: at 0.1 µM.

Experiment [17] has as its target T4, Inhibitor of nuclear factor kappa-B kinase subunit alpha (Homo sapiens). Particulars: at 1 µM.
The target of experiment [18] is T5, Inhibitor of nuclear factor kappa-B kinase subunit beta (Homo sapiens) (UniProt O14920).
T5 sequence (whole entry): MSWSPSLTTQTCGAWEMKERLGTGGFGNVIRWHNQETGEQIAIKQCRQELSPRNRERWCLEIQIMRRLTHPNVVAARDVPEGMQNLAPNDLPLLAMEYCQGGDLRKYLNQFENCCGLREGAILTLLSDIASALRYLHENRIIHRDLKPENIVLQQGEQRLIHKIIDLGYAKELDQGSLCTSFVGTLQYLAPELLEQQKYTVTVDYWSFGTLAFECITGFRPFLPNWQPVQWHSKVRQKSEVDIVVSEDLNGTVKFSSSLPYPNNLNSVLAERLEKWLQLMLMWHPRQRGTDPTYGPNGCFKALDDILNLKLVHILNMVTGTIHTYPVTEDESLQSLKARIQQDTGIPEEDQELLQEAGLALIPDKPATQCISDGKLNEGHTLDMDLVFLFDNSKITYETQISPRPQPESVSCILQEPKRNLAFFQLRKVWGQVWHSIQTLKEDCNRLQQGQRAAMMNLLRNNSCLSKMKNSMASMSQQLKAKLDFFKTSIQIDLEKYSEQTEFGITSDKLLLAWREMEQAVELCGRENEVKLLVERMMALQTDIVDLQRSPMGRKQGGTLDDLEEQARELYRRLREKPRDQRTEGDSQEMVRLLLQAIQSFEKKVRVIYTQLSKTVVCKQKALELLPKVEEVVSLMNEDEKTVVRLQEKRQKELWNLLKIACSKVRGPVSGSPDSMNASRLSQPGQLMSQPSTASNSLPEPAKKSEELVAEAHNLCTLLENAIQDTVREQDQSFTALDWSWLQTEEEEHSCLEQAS
The conditions noted are these: at 0.1 µM.

Experiment [19] addresses T5, Inhibitor of nuclear factor kappa-B kinase subunit beta (Homo sapiens). Particulars: at 1 µM.
Experiment [20] has as its target T6, Inhibitor of nuclear factor kappa-B kinase subunit epsilon (Homo sapiens) (UniProt Q14164).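 Further: mean inhibition of IKKε reported, from the GSK PKIS dataset.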
T6 sequence (whole entry): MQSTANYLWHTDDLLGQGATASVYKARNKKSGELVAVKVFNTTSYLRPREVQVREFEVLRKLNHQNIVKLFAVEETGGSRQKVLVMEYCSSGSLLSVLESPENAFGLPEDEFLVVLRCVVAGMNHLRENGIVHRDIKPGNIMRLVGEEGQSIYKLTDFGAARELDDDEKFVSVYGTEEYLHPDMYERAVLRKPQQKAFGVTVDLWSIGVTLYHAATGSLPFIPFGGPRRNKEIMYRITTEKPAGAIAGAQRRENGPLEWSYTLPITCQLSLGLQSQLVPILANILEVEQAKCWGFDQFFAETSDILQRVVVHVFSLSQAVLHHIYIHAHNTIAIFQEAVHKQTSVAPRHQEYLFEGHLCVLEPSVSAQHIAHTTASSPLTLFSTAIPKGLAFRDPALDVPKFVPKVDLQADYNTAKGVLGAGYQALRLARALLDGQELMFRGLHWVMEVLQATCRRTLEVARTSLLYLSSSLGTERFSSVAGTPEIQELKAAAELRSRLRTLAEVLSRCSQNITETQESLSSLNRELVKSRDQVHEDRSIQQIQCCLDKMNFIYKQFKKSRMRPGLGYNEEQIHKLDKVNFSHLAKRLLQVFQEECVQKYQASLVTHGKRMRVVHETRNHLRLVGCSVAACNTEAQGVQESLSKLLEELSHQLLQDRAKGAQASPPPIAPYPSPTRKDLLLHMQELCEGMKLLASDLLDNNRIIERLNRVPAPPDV
Particulars: at 0.1 µM.

With `O=C(Nc1ccc(Oc2ccc3[nH]c(NC(=O)c4ccco4)nc3c2)cc1)Nc1cc(C(F)(F)F)ccc1F`, the inhibition in experiment [1] is 3.11%; in experiment [2], -0.3%; in experiment [3], 5.87%; in experiment [4] it was -0.31%; in experiment [5] it was 0.01%; in experiment [6] it was 0.36%. Moreover, the inhibition in [7] was 2.96%; in [8], 1.45%; in [9], 1.53%; in experiment [10], 0.3%; in experiment [11] it was 6.73%; in [12], 0.7%. The inhibition in [13] is -0.32%; in [14] it was 0.08%; in [15] it was -0.44%; in experiment [16], 0.68%; in experiment [17], 5.25%; in experiment [18], -0.61%. Moreover, the values for the inhibition in experiment [19] and in experiment [20] were -1.89% and -0.79%, respectively.

As to `Cc1cc(-c2ccccn2)cc(C)c1/C=C/c1cncc(-c2nn[nH]n2)c1`, the inhibition in experiment [1] is 5.02%; in [2] it was -3.94%; in experiment [3], -5.12%; in experiment [4] it was 3.8%; in [5] it was 3.72%; in [6] it was 0.41%. The inhibition in experiment [7] is -0.48%; in experiment [8], -1.8%; in [9], 0.81%; in [10] it was 0.97%; in [11], 0.83%; in [12] it was 0%. For the same compound, the inhibition in experiment [13] is 0%; in experiment [14] it was 7.89%; in experiment [15], 6.35%; in experiment [16] it was 5.76%; in [17] it was 7.54%; in [18], 4.37%. The inhibition in experiment [19] was 6.71%; in experiment [20], 7.41%.

With `COC(=O)c1ccc2c(c1)C(=Cc1cc(Br)c(O)c(Br)c1)C(=O)N2`, the inhibition in [1] is 7.78%; in experiment [2], -4.19%; in experiment [3] it was -1.41%; in [4], 20.2%; in experiment [5], 71.1%; in [6], -9.64%. Besides, the inhibition in experiment [7] was -7.81%; in [8], 43.6%; in experiment [9], 87.4%; in experiment [10], 1.25%; in experiment [11] it was -3.43%; in [12], -0.52%. The inhibition in experiment [13] was -0.45%; in [14], 14.7%; in experiment [15], 47%; in experiment [16] it was 5.93%; in experiment [17], 3%; in [18], 6.94%. In addition, the inhibition in [19] came to 8.75%; in experiment [20], 7.2%.

Regarding `CN(C)CCCn1c(-c2nonc2N)nc2cnccc21`, the inhibition was 3.42% in experiment [1]; -2.65% in experiment [2]; -4.44% in [3]; 2.84% in [4]; 5.05% in experiment [5]; 1.95% in [6]. The inhibition was 4.09% in experiment [7]; 0.95% in [8]; 3.34% in experiment [9]; 2.52% in experiment [10]; -0.88% in experiment [11]; 0.92% in experiment [12]. Moreover, the inhibition was 0.09% in [13]; 1.4% in [14]; -1.56% in experiment [15]; 5.57% in experiment [16]; 4.33% in [17]; 6.47% in [18]. In addition, the results for the inhibition in experiment [19] and in experiment [20] were 4.26% and 4.73%, respectively.

What is called inhibition is the relative decrease from the control value, in per cent.
